108 molecules from ChEMBL document CHEMBL4513216, “Probing the Open Global Health Chemical Diversity Library for Multistage-Active Starting Points for Next-Generation Antimalarials” (ACS Infect Dis, 2020) can be followed below.

The structures appear in SMILES notation. The campaign covered roughly 69,000 compounds. About 8,600 (12%) showed an effect of 50% or more. The entries come from a sample that favours strong results as a whole.

This assay has as its system Plasmodium berghei. In words: Screen against P. berghei liver stage (PbLuc), transformed with Luciferase, at 10uM. It is filed as functional, HepG2. Conditions: tested at 10 uM.
For `CC(=O)Nc1nc(C2CN(C(=O)C3CCC3)C2)cs1`, the INHIBITION came out at 37.6%.
Consider `CCN1CCC2(COCc3c(C)nc(N(C)C)nc32)C1` (stereo not drawn), for which the INHIBITION is given as 2.59%.
Under `Cc1nsc(N2CCN(CC(=O)NCc3ccc(F)cc3)CC2)n1` stands 40.9%; under `Cc1cnc(C(=O)N2CC[C@H]3[C@@H]2CCC(=O)N3c2cccnc2)cn1`, 40.4%; under `CN1CCN(CCC(F)(F)C(F)F)CC12CCNC(=O)CC2` (stereo not drawn), 49.9%.
Under `COCCN1CCCC2(CCN(c3cc(C)c(C#N)c(C)n3)C2)C1=O` (stereo not drawn) stands -8.25%.
As for `Cn1cc(C(O)CNC(=O)Nc2cc(F)ccc2-n2cccn2)cn1` (stereo not drawn), the INHIBITION stood at 23.4%.
Under `Fc1cnc(N2CCCC3(CCN(Cc4ccoc4)C3)C2)nc1` (stereo not drawn) stands 40.4%; under `COC(=O)[C@@H]1CCCN1C(=O)c1cn(C/C=C/c2ccccc2)nn1`, 52.6%.
As for `Cn1nc(C2CCCNC2)c2c(C(=O)NC3CC3)cc(C3CC3)nc21` (stereo not drawn), the INHIBITION turned out to be 52.4%.
Regarding `CN(C)C(=O)N1CCCC(C(=O)N(C)CCCc2cnn(C)c2)C1` (stereo not drawn), the INHIBITION is 47.7%.
As for `Cc1noc2nc3c(c(C(=O)/N=c4\[nH]nc(C(C)C)s4)c12)CCC3`, the INHIBITION is reported as 38%.
Take `Cc1c(F)cc(C(=O)O)cc1S(=O)(=O)Nc1ccccc1`: the INHIBITION came out at 20.265%.
Under `Cc1nccn1-c1ccc(C(C)NCc2cc[nH]n2)cc1` (stereo not drawn) stands 50.8%.
Regarding `Cn1cncc1CN1CCC(O)(Cn2nc(-c3cccs3)oc2=O)CC1`, the INHIBITION is reported as 38.7%.
Take `Cn1nc(C2CNCCO2)cc1CCOc1ccc(Cl)cc1` (stereo not drawn): the INHIBITION is 16.5%.
Under `Cn1cccc1CN1CCC2(CCCN(C(=O)c3cccnc3)C2)CC1` stands -43.1%; under `Cc1cc(C(=O)NCc2ccc(F)cc2)nc(C2CCCN2C)n1` (stereo not drawn), -3.31%; under `O=C1CC(c2ccccc2F)c2c(n(C3CCCC3)[nH]c2=O)N1` (stereo not drawn), 68.5%.
For `Cc1oc(C)c(C(=O)N2CCCN(c3nccs3)CC2)c1C`, the INHIBITION stood at -21.7%.
Under `CN(c1ncnc2c1cnn2C)C1CCCN(c2cccnn2)C1` (stereo not drawn) stands -12.7%; under `CC(C)c1nn(C)cc1CNCc1cccnc1N(C)C`, 14.7%.
Under `COc1c(NC(=O)N(C)CCOc2ccccc2)c(C)nn1C` stands -24.6%.
Take `CCCOC1CCCN(C(=O)c2cc(CN(CC)CC)c(CC)o2)C1` (stereo not drawn): the INHIBITION was found to be 18.5%.
Under `O=C(C1CCCC1)N1CC2(CCCN(C3COC3)C2)Cc2ccccc21` (stereo not drawn) stands -0.621%; under `CCS(=O)(=O)N1CC[C@H](OC)[C@@H]1Cc1ccncc1`, 28.4%; under `Cc1cccc(NC(=O)c2ccc(OCc3nnnn3C)cc2)n1`, -83.3%.
With `Cc1ccc(C(NC(=O)CN2CCc3c(ncn3C)C2)C2CC2)cc1` (stereo not drawn), the INHIBITION was 6.99%.
Under `Cc1ncnc(NCCCN2CCCCC2CO)c1C` (stereo not drawn) stands -17.8%; under `O=C(Cc1ccccc1F)N1CCN(Cc2noc(C3CC3)n2)CC1`, 52.3%.
As for `Cc1cc(-c2nccs2)nc(C2CCN(Cc3ccccn3)CC2)n1`, the INHIBITION is recorded as 23.9%.
In the case of `CNC(=O)[C@@H]1COC[C@H]2CN(C(=O)COc3ccccc3)C[C@H]21`, the INHIBITION was 63%.
Under `CN(CCCNC(=O)c1ccc(C#N)cc1)CC(F)(F)F` stands 21.8%; under `Cn1nc(Cn2ccnc2)c2c1CN(c1nccs1)C2`, 3.88%.
Under `CC(=O)c1ccc(-c2cnn(CC(=O)Nc3ccnn3C)c2)nc1` stands 46.1%; under `Cc1cc(NC(=O)C(C)C)n(-c2nc(C)c(C)c(=O)[nH]2)n1`, 93.2%; under `COCC(=O)N1CC[C@@H]2O[C@@H](COCc3csc(C)n3)CC[C@@H]21`, 27.3%.
Under `CCS(=O)(=O)CCN(C)C(=O)NC(C)c1ccc(C)s1` (stereo not drawn) stands 22.6%.
Consider `NC(=O)CN(CC1CCOC1)C1CC1` (stereo not drawn), for which the INHIBITION stood at 9.16%.
As for `Cn1cc(CN2CCCC(CCc3ccccc3C(F)(F)F)C2)cn1` (stereo not drawn), the INHIBITION came to 43%.
For `Cc1ccc(C(=O)N2CCN(Cc3ccccc3)CC2)n1C`, the INHIBITION is on record as 27.6%.
Under `O=C(NCc1nncn1C1CC1)c1ccccc1OCC1CC1` stands 25.6%; under `CCc1nc(C)sc1CN1C[C@@H](C)[C@@](C)(O)C1`, 14.9%.
In the case of `O=C(C1=CC2(CCN(CCO)CC2)c2ccccc21)N1CCCC1`, the INHIBITION worked out at 13.6%.
Under `Cc1ncsc1C(=O)N1CCN(Cc2ccccc2)CC1C` (stereo not drawn) stands 23.8%; under `Cc1c(OCC(=O)NCc2ccccc2)c(=O)ccn1C`, 57.3%; under `COCCN1CCCCC12CC(=O)N(c1cccc(C#N)c1)C2` (stereo not drawn), 61.1%.
As for `CS(=O)(=O)NC[C@]12COC[C@H]1CN(CC1CCCC1)C2`, the INHIBITION was found to be 6.82%.
Under `NC(=O)c1cncc(N2CCN(Cc3cccc4nsnc34)CC2)n1` stands -47.8%; under `Cc1cc(=O)c(C(=O)N2CCN(C)c3ccccc3C2)c[nH]1`, 43.9%.
For `COc1ccc(-n2cc3[nH]c(=O)n(C(C)C)n3c2=O)cc1`, the INHIBITION was determined as -12.5%.
As to `CC(C(=O)NCc1ccc(N2CCCCC2)nc1)n1cncn1` (stereo not drawn), the INHIBITION came out at 7.12%.
For `Cn1cc(CN2C[C@H]3CCC[C@@]3(COCC3CC3)C2)cn1`, the INHIBITION is given as 8.6%.
For the molecule `Cc1nc(CN2Cc3nccn3CC(CN3CCCC3)C2)cs1` (stereo not drawn), the INHIBITION is -29.3%.
For the molecule `CCn1nc(CC(C)C)cc1C(=O)NCC(F)(F)F`, the INHIBITION is 15.4%.
Under `O=C(C1CCOCC1)N1C[C@H]2CCC[C@@]2(COc2ccccn2)C1` stands 13.6%; under `CN(c1ccncn1)C1CC2(CCN(C(=O)c3cccs3)C2)C1` (stereo not drawn), 42.1%.
`CCn1cc(-c2nn3c(C(F)(F)F)nnc3s2)c(C)n1`: the INHIBITION is on record as 4.12%.
Under `CC(C)(C)c1n[nH]c(C2CN(C(=O)CCc3cccs3)CCO2)n1` (stereo not drawn) stands -32.5%.
With `CC(Cn1cccn1)NC(=O)N1CCN(Cc2ccsc2)CC1` (stereo not drawn), the INHIBITION is reported as 4.71%.
Under `CNC(=O)C1Cn2ccnc2C2(CCN(C(=O)c3ccoc3C)CC2)O1` (stereo not drawn) stands -7.7%.
In the case of `Cc1ccc(N2CCCC(NCc3ccsc3)C2)nn1` (stereo not drawn), the INHIBITION turned out to be 5.44%.
Under `CCc1nc(C)c(C(=O)N[C@@H]2c3ccccc3C[C@@H]2O)o1` stands -5.22%; under `COc1ccc(N2CCOCC3(CCCN(c4cnccn4)C3)C2)cc1` (stereo not drawn), 53.9%.
For `CC(C)c1nccn1C1CCCN(C(=O)c2cc(C(N)=O)cs2)C1` (stereo not drawn), the INHIBITION came to 35.3%.
Under `CCCN(Cc1cnn(C)c1)S(=O)(=O)c1ccc(F)c(C#N)c1` stands -32.4%; under `O=C(NC1CC1)[C@@H]1C[C@@H]2CCN(Cc3ccccc3)C[C@H]2O1`, 29.9%.
Under `CC(C)c1ncncc1C(=O)N1CCN(Cc2ccccn2)CC1` stands 5.9%.
On to `CC(C)Oc1cccc(CNC(Cc2ccsc2)c2nccs2)c1` (stereo not drawn), for which the INHIBITION stood at 44.3%.
Under `COC1CC2(CCN(Cc3ccc4c(c3)OCO4)CC2)C1` stands 37.4%.
In the case of `Cn1ccnc1Sc1ccc(S(N)(=O)=O)cn1`, the INHIBITION is 7.92%.
Take `O=C(C[S+]([O-])Cc1ccc(F)cc1Cl)NC1CCCC1` (stereo not drawn): the INHIBITION is recorded as 66.7%.
Under `Cc1ccc(CN2CCC(n3cc(CN4CCC(O)CC4)nn3)CC2)s1` stands 7.43%; under `Cc1ccccc1OC1(C(=O)O)CCN(C(=O)CCc2ccco2)CC1`, 39.3%.
Take `O=C1NCCN1C1CCN(c2ccnc(-c3ccccc3)n2)CC1`: the INHIBITION stood at 73.1%.
In the case of `O=C(COCC1CCCO1)N1CCCN(Cc2ccccc2F)CC1` (stereo not drawn), the INHIBITION came out at 53%.
Consider `Cn1cccc1C(=O)N1C[C@H]2CN(Cc3cccc(F)c3)C[C@H]2C1`, for which the INHIBITION came out at 6.27%.
For the molecule `Cn1ccnc1C(=O)N1CCCC(Cn2cc(CO)nn2)C1` (stereo not drawn), the INHIBITION turned out to be 47.6%.
For the molecule `CC(C)OCCCNC(=O)CN(c1ccc(F)c(F)c1)S(C)(=O)=O`, the INHIBITION came out at 62.3%.
Take `COCCN(CCOC)c1ncc(C#N)cc1Cl`: the INHIBITION was determined as -2.39%.
Under `O=C1O[C@@H]2CN(c3ccncc3)C[C@@H]2N1CCCc1ccc(F)cc1` stands 75.2%.
In the case of `COc1ccc(F)c(CN2CCC(c3cc(O)nc(C)n3)C2)c1` (stereo not drawn), the INHIBITION came out at 50.6%.
Regarding `Cc1nc(CN2CCCC(NCc3cnc(C(C)(C)C)s3)C2)no1` (stereo not drawn), the INHIBITION is recorded as -19.6%.
Regarding `CCS(=O)(=O)N1C[C@@H](O)[C@H](N2CCc3ccccc3C2)C1`, the INHIBITION came to 9.98%.
Under `COC(=O)CN(C)C1CCc2ccccc21` (stereo not drawn) stands 20.1%.
Under `Cc1cc(Cc2ccc(S(=O)(=O)N3CCSCC3)cc2)c(=O)[nH]n1` stands 13.2%; under `Cn1nc(CN2CCCC2)c2c1CN(c1cnccn1)CC2`, 54.8%.
As for `CCC1CCCN(Cc2nc3ccccc3c(=O)[nH]2)C1` (stereo not drawn), the INHIBITION was 67.5%.
Under `CNC(=O)c1ccc(C2CN(Cc3ccc(F)cc3)CCO2)nc1` (stereo not drawn) stands 2.55%; under `COc1ccc(C(=O)N2C[C@@H](CN3CCCC3)[C@@H](CO)C2)c(C)c1`, 34.9%.
Under `Cc1cnn(CC2CCCCN2Cc2c(C)noc2C)c1` (stereo not drawn) stands 26.09%.
For the molecule `CC(C)c1cc(NC(=O)CN2CCNC(=O)C2)on1`, the INHIBITION was 20.6%.
Under `c1cc(CN2CCCCC2)cc(NCc2cc[nH]n2)c1` stands 2.22%.
Turning to `CCC(C(=O)NC1(C(N)=O)CCCC1)n1cccn1` (stereo not drawn), the INHIBITION was found to be 55.9%.
On to `CS(=O)(=O)c1ccc(CN2CCCCC2c2cccc(F)c2)cc1` (stereo not drawn), for which the INHIBITION was 34%.
Under `CC1CC(=O)c2cc(C(=O)N3CCc4ccccc4C3)c(=O)[nH]c2C1` (stereo not drawn) stands 10.9%; under `Cc1ccc(C(=O)N2CCc3ncnc(-c4cnn(C)c4)c3CC2)cn1`, -64.6%; under `Cc1cnc(CN2CCC(N(C)Cc3nnc(C)n3C)C2)cn1` (stereo not drawn), 62.3%.
As to `CC(c1ccco1)N(C(=O)NCc1ccon1)C1CC1` (stereo not drawn), the INHIBITION is 72.6%.
In the case of `Cn1ccc(NC(=O)NC2CCCN(c3ccccc3Cl)C2=O)n1` (stereo not drawn), the INHIBITION worked out at 74%.
On to `CCN(CC)Cc1cnc2n1CCN(Cc1c(C)noc1C)CC2`, for which the INHIBITION came to 27.5%.
In the case of `CC(C)(Oc1ccc(C(N)=O)cc1)C(=O)N(CCC#N)CC1CCCO1` (stereo not drawn), the INHIBITION was 28.3%.
Take `CC1CCCN(Cc2csc(-c3ncccn3)n2)CC1` (stereo not drawn): the INHIBITION amounted to 80.8%.
Under `CCC[C@H]1CN(C(=O)CCn2ccccc2=O)C[C@@H]1NS(C)(=O)=O` stands -7.98%.
Under `c1ccc(COc2ccccc2CNC2CCc3ncnn3C2)cc1` (stereo not drawn) stands 26.9%.
In the case of `CCc1ccc(C2COCCN2C(=O)Nc2ccc(C(N)=O)c(Cl)c2)o1` (stereo not drawn), the INHIBITION amounted to 78.3%.
Under `Cc1cc(C(=O)N2CCC[C@]3(C[C@@H](OCC4CC4)CO3)C2)no1` stands 21.8%; under `Cc1cc(N2CCN(CC(=O)N(C)C)CC2)nc(-c2ccncc2)n1`, 4.74%.
